Results on six compounds are retold here after PubChem BioAssay (NCI).

Assay in all cases: NCI-60 one-dose screen, 48 h (100 = growth as untreated, 0 = no growth, -100 = all killed)
What all share (details): 10 µM unless noted

Assay [1] relates to MOLT-4 leukemia.
In assay [2] the test system is SR leukemia.
For assay [3], the system named is RPMI-8226 leukemia.
The test system of assay [4] is OVCAR-8 ovarian.
The test system of assay [5] is OVCAR-5 ovarian.
Assay [6] has as its system OVCAR-4 ovarian.
The subject of assay [7] is SK-OV-3 ovarian.
Assay [8] relates to IGROV1 ovarian.
Assay [9] deals with OVCAR-3 ovarian.
In assay [10] the test system is HS 578T breast.
For assay [11], the system named is NCI/ADR-RES ovarian.
Assay [12] has as its system T-47D breast.
For assay [13], the system named is BT-549 breast.
Assay [14] relates to MDA-MB-435 melanoma.
The test system of assay [15] is SW-620 colon.
The test system of assay [16] is MCF7 breast.
Assay [17] concerns HCT-116 colon.
The test system of assay [18] is HCC-2998 colon.
Assay [19] concerns KM12 colon.

Compounds without any hit were thinned out: in the full panel of roughly 83,000, 20% have a hit.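 Cell lines were cultured in 96-well plates, exposed to a single compound concentration, and assessed for percent growth 48 hours later.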 Unmarked numbers belong to inactive results. The source made the active and inactive calls. How the source made its calls: active means growth percent below 10; inactive means the rest.

On to `COC1OC(CO)C(O)C(O)[CH]1[Hg][O]C(C)=O` (centres undefined), for which the growth is 91.1% in [1]; 64.3% in assay [2]; 104% in assay [3]; 103% in [4]; 102% in assay [5]; 95.6% in assay [6]. The growth is 117% in assay [7]; 86.9% in [8]; 75.9% in assay [9]; 89.8% in [10]; 92.4% in assay [11]; 63.8% in assay [12]. For the same compound, the growth in assay [13] is 103%; in assay [14], 93.7%; in [15] it was 89%; in [16] it was 53.2%; in [17], 102%; in [18] it was 106%. Moreover, the growth in assay [19] was 94.5%.

Turning to `CC(=O)O[C@@H]1CC[C@]2(C)[C@H]3CC[C@]4(C)C(=O)CC[C@H]4[C@@H]3C[C@@H]3SC(N)=N[C@@]32C1`, the growth in assay [1] was 45.6%; in assay [2], 31.7%; in [3], 48.4%; in [4], 76.8%; in assay [5] it was 98.7%; in assay [6] it was 84%. Further, the growth in [7] was 79.1%; in assay [8], 67.3%; in [9] it was 36.2%; in assay [10] it was 54.5%; in assay [11] it was 44%; in assay [12] it was 65.8%. The growth in assay [13] was 45.2%; in assay [14], 2.34% (active); in assay [15], 44.1%; in assay [16], 32.6%; in assay [17] it was 32.7%; in [18] it was 82.1%. In addition, in assay [19], the growth was 33.1%.

On to `C/C=C(\C)C(=O)O[C@@H]1C(O)[C@H]2OC(COC(=O)CCC(=O)CCCCCC[C@H](CCCCC)O[C@@H]3OC(C)[C@H](OC(C)=O)C(O)[C@H]3O2)[C@H]1OC(=O)/C=C/c1ccccc1` (some centres undefined), for which the growth in assay [1] is 37.7%; in [2], -7.08% (active); in [3], 2.87% (active); in assay [4], 24%; in [5], 49.2%; in assay [6], 18%. In addition, the growth in assay [7] is 12.1%; in assay [8] it was 27.3%; in assay [9] it was 15.4%; in [10], 28.7%; in assay [11], 38.5%; in [12] it was -6.33% (active). In addition, the growth in assay [13] was 22.1%; in assay [14], 0.295% (active); in assay [15], 24.6%; in assay [16], 17.6%; in assay [17] it was 8.86% (active); in assay [18], 39.3%. The growth in [19] is 16.4%.

Turning to `COC(=O)[C@@H](C)C[C@H](Cc1ccccc1)NC(=O)c1nc([C@@H](C[C@H](C(C)C)N(C)C(=O)[C@@H](NC(=O)[C@H]2CCCCN2C)C(C)C)OC(C)=O)sc1C`, the growth is 11.1% in assay [1]; 4.24% (active) in assay [2]; 18.2% in assay [3]; 15% in [4]; 41.4% in assay [5]; 50.6% in [6]. In addition, the growth in assay [7] was 29.9%; in assay [8] it was 22.7%; in [9], -37.8% (active); in assay [10], 13.7%; in assay [11] it was 16.5%; in assay [12] it was 66.1%. Further, the growth in assay [13] is -23.4% (active); in assay [14], -31.5% (active); in assay [15], 20.1%; in [16], 12.3%; in assay [17], 2.54% (active); in [18] it was 13.8%. Moreover, the growth in [19] is 8.06% (active).

`C[C@@H]1C[C@@]2(C)[C@@H](CC[C@@H]3[C@@H]2CC[C@]2(C)C(=O)CC[C@@H]32)CC1=O`: the growth in assay [1] is 66.2%; in [2], 108%; in [3] it was 137%; in assay [4], 62.6%; in assay [5], 93.6%; in assay [6] it was 103%. In addition, the growth in assay [7] is 120%; in [8], 76.7%; in [9] it was 112%; in [10], 81.2%; in [11], 102%; in assay [12], 98.9%. Also, the growth in [13] was 112%; in [14], 90%; in [15], 99.7%; in assay [16], 99.9%; in assay [17], 69.3%; in assay [18], 109%. Also, the growth in assay [19] is 115%.

For `Fc1ccc2c(c1)c(-c1nc(-c3c[nH]c4ncccc34)cs1)cn2CCN1CCOCC1`, the growth in [1] is 35.4%; in assay [2], 39.7%; in assay [3] it was 29%; in assay [4] it was 33.5%; in assay [5] it was 89.8%; in [6] it was 44.7%. For the same compound, the growth in assay [7] was 87.2%; in assay [8] it was 21.5%; in assay [9] it was 59.5%; in assay [10], 53.8%; in [11], 33.6%; in assay [12] it was 7.41% (active). Besides, the growth was 49.6% in assay [13]; 21.5% in assay [14]; 62.9% in assay [15]; 29.7% in assay [16]; 52.6% in assay [17]; 92.9% in [18]. The growth in assay [19] is 32.2%.
